For the assay, the system named is Vero E6 infected with SARS-CoV-2. The assay is described as follows: inhibition of SARS-CoV-2 cytopathic effect; higher = more antiviral protection, active = above 15. The following applies: 48 h.

SMILES strings stand for the structures. A number with no mark means an inactive call.

`C/C(=C(\CCOP(=O)(O)O)SC(=O)c1ccccc1)N(C=O)Cc1cnc(C)nc1N` [benfotiamine]: the “inhibition of SARS-CoV-2 cytopathic effect” value (“inhibition” below) is, setting by setting: (1 nM) 0.45%; (8.33 nM) 2.17%; (100 nM) 2.51%; (833.33 nM) 1.61%; (10000 nM) 0.69%.

Consider `CC(=C(CCOC(=O)C(C)C)SSC(CCOC(=O)C(C)C)=C(C)N(C=O)Cc1cnc(C)nc1N)N(C=O)Cc1cnc(C)nc1N` (stereo in doubt) [sulbutiamine], for which the “inhibition” value is 2% (1 nM); 2.05% (8.33 nM); 3.99% (100 nM); -4.07% (833.33 nM); -4.54% (10000 nM).

For `c1ccc(C(NCCNC(c2ccccc2)c2ccccc2)c2ccccc2)cc1`, the “inhibition” value was -3.48% (1 nM); -3.4% (8.33 nM); 3.81% (100 nM); 2.97% (833.33 nM); -0.01% (10000 nM).

For the compound `C/C=C/C=C/C(=O)O` [sorbic-acid], the “inhibition” value was 1.14% (1 nM); 2.26% (8.33 nM); -1.43% (100 nM); 2.41% (833.33 nM); 2.55% (10000 nM).

As to `N#Cc1ccc(N2CCN(C(=O)COc3ccc4[nH]cc(CCN)c4c3)CC2)cc1` [donitriptan], the “inhibition” value (1 nM) is -0.48%; the “inhibition” value (8.33 nM) was -0.51%; the “inhibition” value (100 nM) was 0.51%; the “inhibition” value (833.33 nM) was -0.87%; the “inhibition” value (10000 nM) was 1.77%.

As to `CC(=O)N(c1onc(C)c1C)S(=O)(=O)c1ccc(N)cc1` [sulfisoxazole-acetyl], the “inhibition” value reads like this: (1 nM) -4.04%; (8.33 nM) -3.48%; (100 nM) -3.58%; (833.33 nM) -0.91%; (10000 nM) 0.37%.

Take `O=C(O)CC1CC(c2ccccc2)=NO1` (stereo not given): the “inhibition” value reads like this: (1 nM) -0.73%; (8.33 nM) 0.07%; (100 nM) -0.78%; (833.33 nM) 2.86%; (10000 nM) 0.36%.

For `COC(=O)C1=C(C)NC(C)=C([N+](=O)[O-])[C@@H]1c1ccccc1C(F)(F)F` (racemic), the “inhibition” value is, setting by setting: (1 nM) 2%; (8.33 nM) -0.15%; (100 nM) -1.34%; (833.33 nM) 2.63%; (10000 nM) 4.88%.

As to `CC/C(=C(\c1ccc(O)cc1)c1ccc(OCCN(C)C)cc1)c1ccccc1` [afimoxifene], the “inhibition” value was -2.83% (1 nM); 1.16% (8.33 nM); 3.76% (100 nM); -0.54% (833.33 nM); 40% (active) (10000 nM).

For the origin of these results see the supplement of paper PMC13380429.
